Experimental data published in PubChem BioAssay.
The source made the active and inactive calls.

Columns and labels:
[1] = test system: Plasmodium falciparum Sir2 (PF13_0152, Sir2A); assay: Plasmodium falciparum Sir2A binding compounds – biochemical, small-molecule microarray, 635 nm fluorescence, primary screen (AID 1098); conditions: fluorescence 635 nm, higher = more signal;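 note: score merges spot fluorescence intensity with its signal-to-noise ratio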
[2] = probe aDKK1 binding to arrayed compounds – biochemical, biotinylated probe, 635/667 nm fluorescence, primary screen (AID 1099); conditions: small-molecule microarray, higher = more signal;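 note: score merges 667nm spot fluorescence with signal to noise across triplicate slides; reference of the scale not given here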
[3] = probe aCHRDL2 binding to arrayed compounds – biochemical, biotinylated probe, 635/667 nm fluorescence, primary screen (AID 1100); conditions: small-molecule microarray, higher = more signal
[4] = change in splice reporter luminescence, either direction, cell-based, HEK293, spliceosome inhibition project, primary screen (AID 1101); conditions: HEK293 splicing luciferase reporter, 24 h, higher = more signal, called active from +8 up or from −8 down;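 note: HEK293 cells carrying a splicing-competent luciferase reporter gene; test concentration not given here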
[5] = biological target: Fibroblast growth factor 10 (Homo sapiens) (UniProt O15520); assay: compounds binding fibroblast growth factor 10 – biochemical, small-molecule microarray, 635 nm fluorescence, primary screen (AID 1102); conditions: FGF10 binding, fluorescence 635 nm, higher = more signal
Sequence of Fibroblast growth factor 10 (Homo sapiens) (O15520 whole entry, looked up): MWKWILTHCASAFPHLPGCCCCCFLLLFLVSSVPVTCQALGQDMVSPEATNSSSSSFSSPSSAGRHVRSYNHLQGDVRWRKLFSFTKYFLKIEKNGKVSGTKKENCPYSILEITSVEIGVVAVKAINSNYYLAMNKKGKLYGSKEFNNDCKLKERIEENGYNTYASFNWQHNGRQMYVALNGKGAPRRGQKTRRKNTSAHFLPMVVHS

[6] = test system: glycogen synthase kinase-3 (GSK3A per assay name; protocol says GSK3B); assay: compounds binding glycogen synthase kinase-3 – biochemical, small-molecule microarray, 635 nm fluorescence, GSK3A, primary screen (AID 1103); conditions: fluorescence 635 nm, higher = more signal; note: the record names both GSK3A and GSK3B
[7] = biological target: Epidermal growth factor receptor (Homo sapiens) (UniProt P00533); assay: compounds binding epidermal growth factor receptor – biochemical, small-molecule microarray, 635 nm fluorescence, primary screen (AID 1104); conditions: EGFR binding, higher = more signal;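 note: score merges 667 nm emission intensity with spot signal to noise over triplicate slides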
Sequence of Epidermal growth factor receptor (Homo sapiens) (P00533 whole entry, looked up): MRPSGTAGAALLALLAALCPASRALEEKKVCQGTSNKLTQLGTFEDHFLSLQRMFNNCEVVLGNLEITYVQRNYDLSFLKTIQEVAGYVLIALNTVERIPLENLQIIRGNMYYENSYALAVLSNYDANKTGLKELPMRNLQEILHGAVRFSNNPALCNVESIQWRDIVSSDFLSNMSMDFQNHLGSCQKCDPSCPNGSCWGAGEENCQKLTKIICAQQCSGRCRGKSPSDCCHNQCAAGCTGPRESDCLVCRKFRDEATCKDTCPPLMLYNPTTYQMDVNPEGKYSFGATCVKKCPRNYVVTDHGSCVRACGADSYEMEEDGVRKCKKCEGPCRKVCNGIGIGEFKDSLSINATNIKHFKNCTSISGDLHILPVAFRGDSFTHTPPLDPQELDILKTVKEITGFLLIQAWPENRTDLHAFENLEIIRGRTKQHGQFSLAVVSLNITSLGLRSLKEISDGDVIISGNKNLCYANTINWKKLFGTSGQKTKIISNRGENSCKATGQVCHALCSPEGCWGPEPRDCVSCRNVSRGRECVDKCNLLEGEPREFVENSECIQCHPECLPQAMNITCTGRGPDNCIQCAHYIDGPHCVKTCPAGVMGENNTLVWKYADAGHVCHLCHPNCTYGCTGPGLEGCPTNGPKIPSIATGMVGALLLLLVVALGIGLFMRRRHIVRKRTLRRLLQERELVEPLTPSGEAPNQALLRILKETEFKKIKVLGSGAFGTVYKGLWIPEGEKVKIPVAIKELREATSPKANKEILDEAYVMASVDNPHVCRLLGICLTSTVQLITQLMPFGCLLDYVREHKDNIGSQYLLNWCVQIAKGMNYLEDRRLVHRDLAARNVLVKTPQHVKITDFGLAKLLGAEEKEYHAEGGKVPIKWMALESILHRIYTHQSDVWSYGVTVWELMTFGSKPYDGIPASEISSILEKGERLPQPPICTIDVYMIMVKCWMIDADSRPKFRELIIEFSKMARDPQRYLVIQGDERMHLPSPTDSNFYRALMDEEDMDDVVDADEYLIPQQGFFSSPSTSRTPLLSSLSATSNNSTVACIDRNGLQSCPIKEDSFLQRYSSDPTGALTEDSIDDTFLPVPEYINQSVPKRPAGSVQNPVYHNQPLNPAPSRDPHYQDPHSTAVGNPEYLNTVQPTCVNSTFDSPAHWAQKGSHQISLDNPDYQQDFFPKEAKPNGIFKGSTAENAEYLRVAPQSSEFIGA

[8] = biological target: Follistatin-related protein 3 (Homo sapiens) (UniProt O95633); assay: compounds binding follistatin-related protein 3 – biochemical, small-molecule microarray, 635 nm fluorescence, primary screen (AID 1105); conditions: FSTL3 binding, higher = more signal;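 note: score merges emission near 667 nm and signal to noise per printed spot across three slides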
Sequence of Follistatin-related protein 3 (Homo sapiens) (O95633 whole entry, looked up): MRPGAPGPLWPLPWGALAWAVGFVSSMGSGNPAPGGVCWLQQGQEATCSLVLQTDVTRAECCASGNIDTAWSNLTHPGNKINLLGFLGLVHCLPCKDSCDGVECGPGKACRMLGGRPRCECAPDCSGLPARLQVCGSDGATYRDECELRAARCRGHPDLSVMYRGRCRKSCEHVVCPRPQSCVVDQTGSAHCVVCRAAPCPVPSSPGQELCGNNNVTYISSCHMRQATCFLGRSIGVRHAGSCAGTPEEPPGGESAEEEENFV

[9] = biological target: Dickkopf-related protein 1 (Homo sapiens) (UniProt O94907); assay: small molecules binding DKK1 protein – biochemical, small-molecule microarray, 635 nm fluorescence scan, primary screen (AID 1106); conditions: higher = more signal;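 note: score merges emission near 667 nm with signal to noise over three replicate slides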
Sequence of Dickkopf-related protein 1 (Homo sapiens) (O94907 whole entry, looked up): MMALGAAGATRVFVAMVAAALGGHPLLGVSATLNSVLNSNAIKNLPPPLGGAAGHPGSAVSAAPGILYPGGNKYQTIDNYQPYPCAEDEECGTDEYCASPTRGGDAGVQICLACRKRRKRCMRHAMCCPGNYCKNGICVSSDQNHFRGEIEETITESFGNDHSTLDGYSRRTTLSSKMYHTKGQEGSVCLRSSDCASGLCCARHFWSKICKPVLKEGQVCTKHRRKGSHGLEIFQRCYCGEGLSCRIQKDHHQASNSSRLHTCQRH

[10] = test system: Inhibin beta A chain (activin A); assay: small molecules binding activin A – biochemical, small-molecule microarray, 635 nm fluorescence scan, primary screen (AID 1107); conditions: INHBA, higher = more signal;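 note: mouse activin A protein probed at 4.33 µg/mL on printed slides; score merges bound-protein fluorescence near 667 nm with spot signal-to-noise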

CCCCC(=C=CC[C@H](O)c1ccccc1OCCO)CCO
composite z-score [1]: 0.653 | composite z-score [2]: -0.182 | composite z-score [3]: -0.0244 | z-score [4]: -0.25 (inactive) | composite z-score [5]: 0.27 | composite z-score [6]: -0.123 | composite z-score [7]: -0.689 | composite z-score [8]: -0.569 | composite z-score [9]: -0.429 | composite z-score [10]: 0.754

[N-]=[N+]=NCc1ccccc1[C@H]1OC(c2ccc(OCCCO)cc2)=N[C@@]1(Cc1ccccc1N=[N+]=[N-])C(N)=O
composite z-score [1]: 1 | composite z-score [2]: 0.853 | composite z-score [3]: 0.879 | z-score [4]: -0.146 (inactive) | composite z-score [5]: 1.3 | composite z-score [6]: 1.29 | composite z-score [7]: 0.32 | composite z-score [8]: 0.828 | composite z-score [9]: 0.28 | composite z-score [10]: 1.02

COC(=O)C(CC#Cc1ccc2c(c1)[C@]1(C(=O)N2)[C@H](c2ccccc2OCCO)N2[C@H](c3ccccc3)[C@H](c3ccccc3)OC(=O)[C@H]2[C@@H]1C(=O)N1CCN(c2ncccn2)CC1)C(=O)OC
composite z-score [1]: 1.01 | composite z-score [2]: -0.216 | composite z-score [3]: -0.145 | z-score [4]: -0.376 (inactive) | composite z-score [5]: 0.683 | composite z-score [6]: 1.29 | composite z-score [7]: 0.484 | composite z-score [8]: 1.27 | composite z-score [9]: 0.891 | composite z-score [10]: 0.143

C#CCN(C(=O)OC(C)(C)C)[C@H](CO)c1ccccc1
composite z-score [1]: -0.223 | composite z-score [2]: -0.331 | composite z-score [3]: -0.601 | z-score [4]: 0.234 (inactive) | composite z-score [5]: 0.286 | composite z-score [6]: 0.419 | composite z-score [7]: 0.258 | composite z-score [8]: -0.0195 | composite z-score [9]: 0.226 | composite z-score [10]: -0.415

O=C1C2C=CC(C(O)c3ccccn3)N(Nc3ccc([N+](=O)[O-])cc3)C2C(=O)N1c1ccccc1 (stereo not given)
composite z-score [1]: 1.42 | composite z-score [2]: 1.01 | composite z-score [3]: 0.891 | z-score [4]: 0.981 (inactive) | composite z-score [5]: 0.37 | composite z-score [6]: 0.377 | composite z-score [7]: 0.0711 | composite z-score [8]: 0.55 | composite z-score [9]: -0.189 | composite z-score [10]: 0.522

O=C1c2ccccc2[C@@]2(Cc3ccccc3N(CC(F)(F)F)C2=O)[C@H](c2ccc(CO)cc2)N1Cc1ccccc1
composite z-score [1]: -0.33 | composite z-score [2]: -0.449 | composite z-score [3]: -0.419 | z-score [4]: -0.719 (inactive) | composite z-score [5]: -0.0636 | composite z-score [6]: 0.387 | composite z-score [7]: -0.171 | composite z-score [8]: 0.766 | composite z-score [9]: 0.309 | composite z-score [10]: 1.32

COC(=O)[C@@]1(Cc2ccccc2)[C@H]2c3cc(C(=O)N(C)C)n(CCF)c3C[C@H]2CN1C(=O)c1ccccc1
composite z-score [1]: 1.56 | composite z-score [2]: 1.27 | composite z-score [3]: 1.42 | z-score [4]: -1.72 (inactive) | composite z-score [5]: -0.0624 | composite z-score [6]: 0.0979 | composite z-score [7]: -0.469 | composite z-score [8]: 0.0598 | composite z-score [9]: -1.23 | composite z-score [10]: -0.711

C=CCOC(=O)[C@@H]1[C@H]2C(=O)O[C@H](c3ccccc3)[C@H](c3ccccc3)N2[C@H](c2ccc(OCCOC(=O)[C@@H]3C[C@@H]4C(=O)N[C@@H](CC(C)C)C(=O)N4[C@@H]3c3ccc(O)cc3)cc2)[C@@]12C(=O)Nc1ccc(I)cc12
composite z-score [1]: 1.03 | composite z-score [2]: -0.228 | composite z-score [3]: -0.355 | z-score [4]: -0.771 (inactive) | composite z-score [5]: 1.37 | composite z-score [6]: 1.28 | composite z-score [7]: 0.817 | composite z-score [8]: 1.42 | composite z-score [9]: 1.14 | composite z-score [10]: 0.79

CN1C(=O)C2C=CC(C(O)c3cccs3)N(N(c3ccccc3)c3ccccc3)C2C1=O (stereo not given)
composite z-score [1]: 0.82 | composite z-score [2]: 0.0508 | composite z-score [3]: 0.66 | z-score [4]: 2.04 (inactive) | composite z-score [5]: 0.347 | composite z-score [6]: 0.347 | composite z-score [7]: -0.665 | composite z-score [8]: 0.602 | composite z-score [9]: -0.351 | composite z-score [10]: 1.27

COCCCNC(=O)[C@@]1(CCC(=O)OC(C)(C)C)N=C(c2ccc(OCCCO)cc2)O[C@H]1c1ccccc1
composite z-score [1]: 1.06 | composite z-score [2]: 0.96 | composite z-score [3]: 1.02 | z-score [4]: -0.187 (inactive) | composite z-score [5]: 0.638 | composite z-score [6]: -0.505 | composite z-score [7]: -0.266 | composite z-score [8]: 0.297 | composite z-score [9]: -0.538 | composite z-score [10]: 0.701

COC(=O)C(CC#Cc1ccc2c(c1)[C@]1(C(=O)N2)[C@H](C(=O)N2CCN(c3ncccn3)CC2)[C@H]2C(=O)O[C@H](c3ccccc3)[C@H](c3ccccc3)N2[C@@H]1c1ccc(O)cc1)C(=O)OC
composite z-score [1]: 1.57 | composite z-score [2]: 2.26 | composite z-score [3]: 1.34 | z-score [4]: -0.0485 (inactive) | composite z-score [5]: 1.09 | composite z-score [6]: 1.37 | composite z-score [7]: 1.18 | composite z-score [8]: 1.47 | composite z-score [9]: 0.856 | composite z-score [10]: 1.59
